Screening results from PubChem BioAssay.
HCMV antiviral – qHTS Assay for inhibitors of the human cytomegalovirus (HCMV). HFF cells, HCMV-luciferase reporter, 72 h; stronger effect = lower value. activity change, negative = inhibition, % at 57.5 µM. hit rate 4.5% among 410,000; in the data active = activity change below about -60%; inconclusive = no clear call, values can overlap the other calls; inactive = above about -39%
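Cell-based, HFFs, 1000 cells/well, 16 h 37C; cpds in DMSO + HCMV-luc, MOI 1 PFU/cell; 72 h 37C; OneGlo luminescence after 5 min RT; norm. to buffer vs Salinomycin 10uM.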
Vaccinia Venus – qHTS for Stage-Specific Inhibitors of Vaccinia Orthopoxvirus: Venus Reporter Primary qHTS; Vaccinia virus Venus reporter expression, fluorescence; Potency, µM (top dose mostly 36.5 µM), without a hit: at the highest dose activity change, negative = inhibition, actives largely listed as inhibitors; hit rate 0.46% among 330,000; AID 720580, 2013; calls by dose curve; tested in A549 cells; also: potency is read from the fitted curve at half-maximal effect; nearly all actives have a fitted effect of over 30% in size
HCV inhibitor – qHTS Assay for Inhibitors of Hepatitis C Virus (HCV); Huh7.5.1 HCVcc-Cre infection, luciferase reporter, 44 h; Potency, µM (titrated, usually from 41.8 µM), for inactives: at the highest dose activity change, negative = inhibition, usual class: inhibitors; hit rate 3.4% among 340,000; AID 651820, 2012; also: potency is read from the fitted curve at half-maximal effect
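Antiviral activity was scored by luciferase reporter output from cells infected with HCVcc-Cre (~0.5 moi) in presence of compound, 44 h infection period, cells seeded 1,000/well 4 h prior.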
FMDV inh – High Throughput Screening for Foot and Mouth Disease Virus Antivirals. AID 1159524, 2015. hit rate 1.2% among 410,000. Potency, µM (highest dose often 57.9 µM), for inactives: at the highest dose activity change, negative = inhibition, usual class: inhibitors. FMDV antiviral cell-based qHTS; calls by dose curve; tested in HEK293T cells; also: read-out not given here; potency is read from the fitted curve at half-maximal effect; nearly all actives have a fitted effect of over 45% in size
Giardia FBPA inh – qHTS Assay for Inhibitors of Fructose-1,6-bisphosphate Aldolase from Giardia Lamblia; A8B2U2; purified Giardia FBPA; Potency, µM (top dose mostly 59.6 µM), without a hit: at the highest dose activity, negative = inhibition, actives largely listed as inhibitors; hit rate 0.71% among 290,000; AID 2451, 2010; also: potency is read from the fitted curve at half-maximal effect; nearly all actives have a fitted effect of over 55% in size
Target sequence (A8B2U2 whole entry, looked up): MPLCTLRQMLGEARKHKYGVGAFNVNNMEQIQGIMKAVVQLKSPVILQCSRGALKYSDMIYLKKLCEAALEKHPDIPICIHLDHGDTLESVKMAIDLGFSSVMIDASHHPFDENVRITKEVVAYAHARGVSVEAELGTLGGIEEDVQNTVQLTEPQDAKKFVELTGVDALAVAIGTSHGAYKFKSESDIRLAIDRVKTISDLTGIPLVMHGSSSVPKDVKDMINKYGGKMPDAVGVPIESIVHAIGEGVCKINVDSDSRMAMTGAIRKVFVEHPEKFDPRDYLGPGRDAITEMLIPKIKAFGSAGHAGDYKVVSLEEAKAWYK
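40 nM FBPA preincubated 10 min at RT with compound (up to 57.5 uM final), then substrate plus GAPDH/TPI/NAD/arsenate coupling and diaphorase/resazurin added. Fluorescence read after 20 min at RT, 525/598 nm.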
VACV mCherry inh – qHTS for Stage-Specific Inhibitors of Vaccinia Orthopoxvirus: mCherry Reporter Primary qHTS; Vaccinia virus mCherry reporter infection, fluorescence; AID 720579, 2013; Potency, µM (doses to about 36.5 µM), without a hit: at the highest dose activity change, negative = inhibition, most hits filed as inhibitors; hit rate 0.63% among 310,000; calls by dose curve; tested in A549 cells; also: potency is read from the fitted curve at half-maximal effect; nearly all actives have a fitted effect of over 35% in size
* marks the source's active call; other numbers are inactive results; i = inactive; ? = inconclusive; / = not tested or not shown; [ ] = remark or other dose. Only some compounds are listed: those with a hit (about 7.5% of all), similar ones and a draw of the others. Unless noted, calls follow the shape of the dose curve; as a rule, active = well fitted curve in the direction sought with a large enough effect; inconclusive = small, poorly fitted or top-dose-only effect, or another doubt; inactive = no such curve, though single readings can be large; an effect the other way counts as inactive or inconclusive. % is scaled to controls: 0 for no effect and ±100 for the full control effect.

SMILES | HCMV antiviral | Vaccinia Venus | HCV inhibitor | FMDV inh | Giardia FBPA inh | VACV mCherry inh
O=C(NC1CCCCC1)c1cccc(OCc2ccccc2)c1 | ? | -25% | 14µM* | -13% | -6% | ?
COc1ccccc1-n1c(SCC(=O)NCc2ccc3c(c2)OCO3)nc2cc([N+](=O)[O-])ccc21 | -11 | -14% | 25µM* | 2% | ? | i
COc1cc(/C=N/NC(=O)c2cc(-c3ccccc3OC(C)C)nc3ccccc23)ccc1O | -21 | 8% | -12% | ? | 1% | 13µM*
COCC(C)NC(=S)NC(=O)c1cc(S(=O)(=O)N2CCOCC2)ccc1C (stereo not given) | ? | -13% | -11% | -28% | -1% | i
COc1ccc(Nc2nc(N)nc(CN3CCC(C)CC3)n2)cc1 | -91* | 9% | 0% | 7% | 2% | -8%
Cc1ccc(C(=O)N2CCCC(C(=O)c3ccc(Oc4ccccc4)cc3)C2)cn1 (stereo not given) | ? | -9% | ? | ? | -4% | -11%
CC1CCC2(CC1)NC(=O)N(NC(=O)CCl)C2=O (stereo not given) | -63* | ? | -7% | -3% | 6% | 16µM*
Cc1ccc2c(c1)CCCN2C(=O)c1cccs1 | 25 | -5% | -27% | 7% | -9% | -14%
CCOC(=O)[C@]12Cc3cc(C)ccc3[C@H]1N(C(C)C)C(=O)c1ccccc12 | -98* | ? | / | 10µM* | / | ?
CSc1ncc(Cl)c(C(=O)N(Cc2ccc(N(C)C)cc2)Cc2ccco2)n1 | -17 | 8% | / | -23% | / | -13%
CS(=O)(=O)c1cccc(C(=O)Nc2ccc(S(=O)(=O)N3CCCCC3)cc2)c1 | -63* | -30% | 4.5µM* | -14% | / | -9%
COc1cccc(Oc2cc(NN3CCCCC3)c([N+](=O)[O-])cc2[N+](=O)[O-])c1OC | ? | ? | -4% | -24% | -3% | ?
CC(=O)N1CCC[C@H]1C(=O)N1CCc2c(cnc(C)c2CNC(=O)/C=C/c2cccs2)C1 | / | 3% | / | 6% | / | -3%
COc1ccc(-[n+]2c(-c3ccccc3)cc(-c3ccccc3)cc2-c2ccccc2)cc1 | -97* | ? | ? | 3.2µM* | / | ?
CC(C)Cn1c(N)c(C(=O)COC(=O)c2cnc(Cl)c(Cl)c2)c(=O)n(C)c1=O | 13 | / | 16µM* | -34% | 1% | /
Cc1ccc(S(=O)(=O)N2CCCCC2)cc1NC(=O)COC(=O)c1cccn1C | 0 | / | 13µM* | -26% | / | /
CC(C)(C)NC(=O)c1ccc(NC(=O)c2ccccc2-c2ccccc2C(=O)O)cc1 | 57 | / | 2% | 2% | 2% | /
COc1cc(/C=C/C(=O)c2c(O)n(CCc3ccccc3)c(=O)[nH]c2=O)ccc1O | -97* | -4% | -2% | -5% | -15% | ?
COc1ccc(CNC(=O)CN2C(=O)CCCc3ccccc32)cc1 | 0 | -10% | / | 12% | / | i
CN(CC(=O)Nc1ccccc1Br)C(=O)CCSc1ccc(F)cc1 | -34 | -16% | 3% | ? | / | ?
CN=C1S/C(=C\c2ccc(Cl)cc2)C(=O)N1C | -12 | -2% | 11µM* | 18% | 2% | -18%
CCOC(=O)c1cc2c(=O)n3ccccc3nc2n(C)c1=NC(=O)c1c(-c2c(F)cccc2Cl)noc1C | ? | -9% | ? | -20% | / | -10%
O=C(CCn1cccn1)N1CCCC(N2CCN(c3cccc(C(F)(F)F)c3)CC2)C1 (stereo not given) | -62* | -12% | -23% | -8% | -5% | -1%
COc1ccc(CNC[C@@H](CCCCN(C)Cc2ccc(OC)cc2)N2C[C@H](c3ccccc3)N(CCc3ccc(Cl)c(Cl)c3)C(=O)C2=O)cc1 | / | 22µM* | -9%[8.37 µM] | ? | 5% | ?
Cc1ccc(-n2ncc3c(N4CCN(c5ccccc5)CC4)ncnc32)c(C)c1 | -82* | / | 4.5µM* | 3.2µM* | 5%[12.9 µM] | /
SMILES | HCMV antiviral | Vaccinia Venus | HCV inhibitor | FMDV inh | Giardia FBPA inh | VACV mCherry inh
CCOC(=O)c1sc2ccc(S(=O)(=O)N3CCOCC3)cc2c1N | -62* | / | -10% | ? | -11% | /
Cc1ccc(C2(C)NC(=O)N(CC(=O)Nc3nc(-c4ccccn4)cs3)C2=O)cc1 (stereo not given) | -36 | ? | 6.3µM* | -20% | / | ?
COc1ccccc1C1=NOC(Cn2c(NCCCO)nc3c2c(=O)n(C)c(=O)n3C)C1 (stereo not given) | 33 | -16% | 19% | -25% | 0% | -15%
COc1ccc(NS(=O)(=O)c2ccc(N3CCCCC3)c(NC(=O)C(C)NC(N)=O)c2)cc1 (stereo not given) | -28 | -10% | ? | 19% | / | i
N#CC(C#N)=NNc1ccc(-n2ccc(C(F)(F)F)n2)cc1 | -97* | ? | 4µM* | ? | -17% | ?
CCN(CC(=O)Nc1ccc(C)c(S(=O)(=O)N2CCOCC2)c1)Cc1ccccc1 | -22 | -19% | -25% | -2% | / | -2%
Cc1c(NC(=O)/C(C#N)=C\c2cccs2)c(=O)n(-c2ccccc2)n1C | -18 | -4% | 4% | -7% | 3% | -6%
CC(C)(C)NC(=O)c1csc(C(O)c2ccc(C(C)(C)C)cc2)n1 (stereo not given) | -96* | / | / | / | / | /
CC(C)(C)C1CCC(=NNc2nc3ccccc3[nH]2)CC1 (stereo not given) | -23 | -13% | -19% | -14% | 0% | -15%
O=C(Nc1cccc(C(=O)NC2CC2)c1)c1ccc(Cl)c(S(=O)(=O)N2CCOCC2)c1 | -22 | / | ? | ? | / | /
O=C(Nc1ncccc1O)c1cccc(S(=O)(=O)N2CCN(c3ccc(F)cc3)CC2)c1 | -5 | -19% | -10% | -20% | / | -19%
COc1ccc2c(CNC3CCCCCC3)c(C(=O)O)n(Cc3ccc(C)cc3)c2c1 | 11 | -11% | / | -16% | / | -7%
Cc1ccc(S(=O)(=O)N2CCOCC2)cc1C(=O)Nc1ccc(S(=O)(=O)Nc2nccs2)cc1 | ? | / | -12% | 0% | 2% | /
CCOC(=O)c1c(NC(=O)c2cccs2)sc(C(=O)N(C)C)c1C | -21 | 6% | 13µM* | 25% | 3% | -17%
O=C(Nc1ccnn1C1CCN(Cc2ccn[nH]2)CC1)c1ccccc1 | 22 | -6% | 3% | -14% | / | i
O=C(N/N=C/c1c[nH]c2ccccc12)c1ccc(Br)cc1 | 73 | -22% | 29% | 11% | -1% | -21%
